Measurements published in PubChem BioAssay.
Active and inactive are the calls of the source.

Experiments:
[1] = tested on: PRMT1 (protein arginine N-methyltransferase 1); assay: PRMT1 binders on small-molecule microarrays, primary screen, biochemical, small-molecule microarray, 635 nm fluorescence (AID 1088); settings: small-molecule microarray binding, higher = more signal;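 also: binding of Prmt1 protein to compounds spotted on small-molecule microarray slides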
[2] = yeast growth modulation, basal conditions, primary screen, YJM789 clinical isolate, OD600, 24 h (AID 1089);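 also: growth of clinical yeast isolate S. cerevisiae YJM 789 seeded 1000 cells per well; test concentration not given here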; settings: S. cerevisiae YJM789 growth, higher = more signal, called active from +8 up or from −8 down
[3] = fission yeast growth modulation, primary screen, strain 972, OD600, 24 h, no modulator (AID 1090);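 also: basal condition with compound alone and no growth modifier present; test concentration not given here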; settings: S. pombe 972 growth, higher = more signal, called active from +8 up or from −8 down
[4] = S. cerevisiae growth modulation with rapamycin, primary screen, strain BY4716, OD600, 96 h (AID 1091); settings: higher = more signal, called active from +8 up or from −8 down; also: test concentration not given here
[5] = target: Torsin-1A-interacting protein 2 (Homo sapiens) (UniProt Q8NFQ8); assay: LULL1 binders on small-molecule microarray, primary screen, cell lysate, human LULL1 lysate, 635/667 nm fluorescence (AID 1092); settings: hLULL1 lysate binding, 635 nm fluorescence, higher = more signal;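 also: probe is lysate of COS7 cells overexpressing human LULL1; score merges per-feature 667 nm fluorescence with signal-to-noise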
[6] = E. coli growth modulation, two-sided OD650, primary screen, E. coli filamentation project, strain DRC41, 24 h (AID 1093); settings: OD650, 24 h, higher = more signal, called active from +8 up or from −8 down;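 also: MC1000 strain lacking acrAB efflux and sulA so SOS filamentation is blocked; test concentration not given here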
[7] = small-molecule microarray binders of probe aLefty2, primary screen, biochemical, biotinylated probe, 635/667 nm fluorescence (AID 1094); settings: higher = more signal;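 also: score merges spot fluorescence near 667 nm with spot signal-to-noise ratio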
[8] = tested on: Noggin (protein binding on small-molecule microarray); assay: Noggin binders on small-molecule microarray, primary screen, biochemical, 635/667 nm fluorescence (AID 1095); settings: 635 nm fluorescence, higher = more signal;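 also: score merges 667 nm feature fluorescence with signal to noise over triplicate slides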
[9] = target: Neurogenic locus notch homolog protein 3 (Homo sapiens) (UniProt Q9UM47); assay: NOTCH3 binders on small-molecule microarray, primary screen, biochemical, 635/667 nm fluorescence (AID 1096); settings: NOTCH3 binding, 635 nm fluorescence, higher = more signal
[10] = small-molecule microarray binders of probe aEGFR, primary screen, biochemical, biotinylated probe, 635/667 nm fluorescence (AID 1097); settings: higher = more signal;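 also: probe is a biotinylated anti-EGFR antibody binding compounds printed on slides; score combines fluorescence near 667 nm and signal to noise of each spot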
[11] = tested on: Plasmodium falciparum Sir2 (PF13_0152, Sir2A); assay: pfSir2 binders on small-molecule microarrays, primary screen, biochemical, small-molecule microarray, 635 nm fluorescence (AID 1098); settings: small-molecule microarray binding, fluorescence 635 nm; higher = more signal;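 also: score merges spot fluorescence intensity with its signal-to-noise ratio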
[12] = small-molecule microarray binders of probe aDKK1, primary screen, biochemical, biotinylated probe, 635/667 nm fluorescence (AID 1099); settings: higher = more signal;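 also: score merges 667nm spot fluorescence with signal to noise across triplicate slides; reference of the scale not given here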
[13] = small-molecule microarray binders of probe aCHRDL2, primary screen, biochemical, biotinylated probe, 635/667 nm fluorescence (AID 1100); settings: higher = more signal
[14] = splicing luciferase reporter signal modulators, primary screen, spliceosome inhibition project, cell-based, HEK293, splice +/- reporter (AID 1101); settings: luminescence, 24 h, higher = more signal, called active from +8 up or from −8 down;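 also: HEK293 cells carrying a splicing-competent luciferase reporter gene; test concentration not given here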
[15] = target: Fibroblast growth factor 10 (Homo sapiens) (UniProt O15520); assay: FGF10 binders on small-molecule microarrays, primary screen, biochemical, small-molecule microarray, 635 nm fluorescence (AID 1102); settings: FGF10 binding, fluorescence 635 nm, higher = more signal
[16] = tested on: glycogen synthase kinase-3 (GSK3A per assay name; protocol says GSK3B); assay: GSK3 binders on small-molecule microarrays, primary screen, biochemical, small-molecule microarray, 635 nm fluorescence, GSK3A (AID 1103); settings: small-molecule microarray binding, fluorescence 635 nm; higher = more signal; also: the record names both GSK3A and GSK3B
[17] = target: Epidermal growth factor receptor (Homo sapiens) (UniProt P00533); assay: EGFR binders on small-molecule microarrays, primary screen, biochemical, small-molecule microarray, 635 nm fluorescence (AID 1104); settings: EGFR binding, higher = more signal;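 also: score merges 667 nm emission intensity with spot signal to noise over triplicate slides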
[18] = target: Follistatin-related protein 3 (Homo sapiens) (UniProt O95633); assay: FSTL3 binders on small-molecule microarrays, primary screen, biochemical, small-molecule microarray, 635 nm fluorescence (AID 1105); settings: FSTL3 binding, higher = more signal;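 also: score merges emission near 667 nm and signal to noise per printed spot across three slides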
[19] = target: Dickkopf-related protein 1 (Homo sapiens) (UniProt O94907); assay: DKK1 binders on small-molecule microarrays, primary screen, biochemical, small-molecule microarray, 635 nm fluorescence scan (AID 1106); settings: DKK1 binding, higher = more signal;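 also: score merges emission near 667 nm with signal to noise over three replicate slides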
[20] = tested on: Inhibin beta A chain (activin A); assay: INHBA (activin A) binders on microarrays, primary screen, biochemical, small-molecule microarray, 635 nm fluorescence scan (AID 1107); settings: small-molecule microarray binding, higher = more signal;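 also: mouse activin A protein probed at 4.33 µg/mL on printed slides; score merges bound-protein fluorescence near 667 nm with spot signal-to-noise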

Follistatin-related protein 3 (Homo sapiens), sequence (O95633 whole entry, looked up): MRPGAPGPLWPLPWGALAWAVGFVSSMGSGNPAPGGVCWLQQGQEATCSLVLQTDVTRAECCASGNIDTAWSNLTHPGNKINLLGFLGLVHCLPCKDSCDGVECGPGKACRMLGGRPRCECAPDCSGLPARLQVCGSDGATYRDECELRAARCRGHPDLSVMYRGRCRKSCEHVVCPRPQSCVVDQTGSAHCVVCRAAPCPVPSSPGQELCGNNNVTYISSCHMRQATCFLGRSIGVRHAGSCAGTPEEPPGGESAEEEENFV
Dickkopf-related protein 1 (Homo sapiens), sequence (O94907 whole entry, looked up): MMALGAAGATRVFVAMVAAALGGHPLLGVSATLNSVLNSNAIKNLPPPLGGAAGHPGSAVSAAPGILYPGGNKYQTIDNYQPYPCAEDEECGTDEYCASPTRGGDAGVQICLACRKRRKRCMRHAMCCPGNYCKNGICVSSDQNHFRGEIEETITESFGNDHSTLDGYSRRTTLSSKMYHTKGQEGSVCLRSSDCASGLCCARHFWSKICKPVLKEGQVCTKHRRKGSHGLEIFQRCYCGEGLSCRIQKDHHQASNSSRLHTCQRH
Epidermal growth factor receptor (Homo sapiens), sequence (P00533 whole entry, looked up): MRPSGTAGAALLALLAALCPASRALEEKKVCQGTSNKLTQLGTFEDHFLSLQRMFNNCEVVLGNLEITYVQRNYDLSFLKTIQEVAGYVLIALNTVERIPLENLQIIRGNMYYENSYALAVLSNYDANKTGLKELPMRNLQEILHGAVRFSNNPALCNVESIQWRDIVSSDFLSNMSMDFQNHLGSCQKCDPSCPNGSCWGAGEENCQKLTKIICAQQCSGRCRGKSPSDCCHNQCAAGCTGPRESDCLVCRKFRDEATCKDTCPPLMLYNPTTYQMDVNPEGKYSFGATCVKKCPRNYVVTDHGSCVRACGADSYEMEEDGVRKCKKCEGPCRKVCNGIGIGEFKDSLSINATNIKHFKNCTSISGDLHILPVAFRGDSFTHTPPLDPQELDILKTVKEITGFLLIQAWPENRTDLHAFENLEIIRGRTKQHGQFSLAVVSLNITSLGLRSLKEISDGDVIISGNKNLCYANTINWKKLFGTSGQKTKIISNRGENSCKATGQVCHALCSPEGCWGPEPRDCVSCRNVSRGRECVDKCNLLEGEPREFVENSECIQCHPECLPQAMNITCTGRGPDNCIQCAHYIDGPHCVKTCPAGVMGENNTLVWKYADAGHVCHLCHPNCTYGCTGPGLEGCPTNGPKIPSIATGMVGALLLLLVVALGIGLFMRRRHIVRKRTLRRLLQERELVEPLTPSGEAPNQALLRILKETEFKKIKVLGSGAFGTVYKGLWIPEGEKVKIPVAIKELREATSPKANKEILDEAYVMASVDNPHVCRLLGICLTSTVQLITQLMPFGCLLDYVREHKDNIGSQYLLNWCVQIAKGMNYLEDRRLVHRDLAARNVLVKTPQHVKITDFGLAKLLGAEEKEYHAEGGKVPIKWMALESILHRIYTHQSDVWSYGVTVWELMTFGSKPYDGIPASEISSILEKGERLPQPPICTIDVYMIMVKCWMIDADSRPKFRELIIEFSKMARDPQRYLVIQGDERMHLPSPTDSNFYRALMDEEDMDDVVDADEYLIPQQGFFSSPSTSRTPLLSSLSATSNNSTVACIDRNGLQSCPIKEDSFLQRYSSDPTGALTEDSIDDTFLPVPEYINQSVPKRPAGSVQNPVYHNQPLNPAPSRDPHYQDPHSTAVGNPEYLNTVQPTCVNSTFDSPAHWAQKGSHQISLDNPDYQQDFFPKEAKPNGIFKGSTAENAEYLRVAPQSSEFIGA
Fibroblast growth factor 10 (Homo sapiens), sequence (O15520 whole entry, looked up): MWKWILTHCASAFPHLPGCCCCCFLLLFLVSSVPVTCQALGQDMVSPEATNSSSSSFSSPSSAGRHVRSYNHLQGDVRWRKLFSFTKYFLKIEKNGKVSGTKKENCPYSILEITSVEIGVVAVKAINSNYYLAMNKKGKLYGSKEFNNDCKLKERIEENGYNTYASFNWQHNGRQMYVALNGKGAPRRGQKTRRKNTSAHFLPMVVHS
Neurogenic locus notch homolog protein 3 (Homo sapiens), sequence (Q9UM47 whole entry, looked up): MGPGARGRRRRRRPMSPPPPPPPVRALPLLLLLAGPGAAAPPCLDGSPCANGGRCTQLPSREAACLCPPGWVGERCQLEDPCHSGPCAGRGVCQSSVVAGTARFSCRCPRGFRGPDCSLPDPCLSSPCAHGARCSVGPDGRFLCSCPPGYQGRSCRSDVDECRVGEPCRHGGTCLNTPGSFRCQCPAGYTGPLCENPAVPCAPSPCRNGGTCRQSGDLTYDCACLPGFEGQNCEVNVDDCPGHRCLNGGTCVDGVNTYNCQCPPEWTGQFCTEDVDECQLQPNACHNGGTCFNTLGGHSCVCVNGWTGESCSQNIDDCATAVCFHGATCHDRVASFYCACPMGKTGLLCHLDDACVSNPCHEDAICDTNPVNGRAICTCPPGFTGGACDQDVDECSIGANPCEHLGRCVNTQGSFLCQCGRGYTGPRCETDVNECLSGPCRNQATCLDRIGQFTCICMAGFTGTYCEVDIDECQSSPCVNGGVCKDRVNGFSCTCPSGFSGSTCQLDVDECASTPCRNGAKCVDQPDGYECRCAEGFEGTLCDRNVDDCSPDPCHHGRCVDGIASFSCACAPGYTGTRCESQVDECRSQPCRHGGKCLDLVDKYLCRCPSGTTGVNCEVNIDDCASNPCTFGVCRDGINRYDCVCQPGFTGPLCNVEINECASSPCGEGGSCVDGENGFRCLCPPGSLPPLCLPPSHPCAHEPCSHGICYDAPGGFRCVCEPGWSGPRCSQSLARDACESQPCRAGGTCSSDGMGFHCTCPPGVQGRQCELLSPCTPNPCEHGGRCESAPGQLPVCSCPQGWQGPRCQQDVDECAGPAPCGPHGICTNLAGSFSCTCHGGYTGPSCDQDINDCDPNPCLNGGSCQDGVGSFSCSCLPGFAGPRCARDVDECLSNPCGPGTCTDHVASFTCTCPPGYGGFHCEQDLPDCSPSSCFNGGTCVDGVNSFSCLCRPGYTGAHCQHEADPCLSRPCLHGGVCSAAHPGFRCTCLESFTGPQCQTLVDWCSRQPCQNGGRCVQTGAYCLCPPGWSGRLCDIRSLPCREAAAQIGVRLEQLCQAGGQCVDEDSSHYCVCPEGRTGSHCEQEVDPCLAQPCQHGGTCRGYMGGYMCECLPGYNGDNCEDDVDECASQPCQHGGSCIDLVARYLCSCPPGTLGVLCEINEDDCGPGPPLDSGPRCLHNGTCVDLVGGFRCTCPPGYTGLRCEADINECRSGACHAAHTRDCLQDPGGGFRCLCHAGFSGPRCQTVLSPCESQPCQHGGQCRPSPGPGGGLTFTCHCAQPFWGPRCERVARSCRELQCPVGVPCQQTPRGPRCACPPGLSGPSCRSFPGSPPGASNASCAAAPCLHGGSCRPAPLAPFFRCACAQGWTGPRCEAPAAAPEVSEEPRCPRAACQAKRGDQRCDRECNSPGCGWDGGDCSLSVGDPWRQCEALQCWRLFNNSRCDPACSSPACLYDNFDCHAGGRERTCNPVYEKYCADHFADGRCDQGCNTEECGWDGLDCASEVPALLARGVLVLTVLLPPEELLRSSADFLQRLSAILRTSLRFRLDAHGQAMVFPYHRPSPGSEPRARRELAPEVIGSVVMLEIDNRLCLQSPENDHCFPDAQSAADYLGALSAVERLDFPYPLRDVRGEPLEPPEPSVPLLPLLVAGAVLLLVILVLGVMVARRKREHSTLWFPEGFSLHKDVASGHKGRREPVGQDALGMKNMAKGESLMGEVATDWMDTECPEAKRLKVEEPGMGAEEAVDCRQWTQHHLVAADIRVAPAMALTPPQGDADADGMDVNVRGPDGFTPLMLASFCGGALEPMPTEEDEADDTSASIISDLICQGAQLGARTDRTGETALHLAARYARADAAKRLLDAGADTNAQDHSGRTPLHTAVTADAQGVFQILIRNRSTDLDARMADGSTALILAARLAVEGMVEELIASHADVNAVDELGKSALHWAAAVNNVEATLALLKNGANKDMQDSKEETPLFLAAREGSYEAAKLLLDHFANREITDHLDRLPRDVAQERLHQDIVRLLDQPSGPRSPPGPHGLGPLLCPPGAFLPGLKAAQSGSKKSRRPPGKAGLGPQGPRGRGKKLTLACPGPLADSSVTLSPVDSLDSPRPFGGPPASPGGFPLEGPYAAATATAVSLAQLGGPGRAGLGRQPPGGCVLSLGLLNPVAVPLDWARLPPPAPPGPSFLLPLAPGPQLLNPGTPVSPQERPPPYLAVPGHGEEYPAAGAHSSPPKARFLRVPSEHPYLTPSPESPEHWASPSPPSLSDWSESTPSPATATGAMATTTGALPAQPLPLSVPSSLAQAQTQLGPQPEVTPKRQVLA
Torsin-1A-interacting protein 2 (Homo sapiens), sequence (Q8NFQ8 whole entry, looked up): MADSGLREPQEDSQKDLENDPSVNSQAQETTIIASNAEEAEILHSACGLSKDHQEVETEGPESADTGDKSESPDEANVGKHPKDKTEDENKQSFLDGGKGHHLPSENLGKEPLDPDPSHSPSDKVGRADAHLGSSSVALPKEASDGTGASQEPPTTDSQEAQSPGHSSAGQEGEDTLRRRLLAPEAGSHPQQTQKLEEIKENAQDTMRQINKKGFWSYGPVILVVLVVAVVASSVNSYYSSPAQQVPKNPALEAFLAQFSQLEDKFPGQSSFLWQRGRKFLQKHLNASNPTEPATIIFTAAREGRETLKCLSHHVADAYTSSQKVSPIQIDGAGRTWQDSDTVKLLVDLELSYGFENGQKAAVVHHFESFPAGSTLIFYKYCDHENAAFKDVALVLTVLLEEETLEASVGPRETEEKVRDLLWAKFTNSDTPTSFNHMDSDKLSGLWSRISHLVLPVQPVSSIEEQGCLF

| SMILES | composite z-score [1] | z-score [2] | z-score [3] | z-score [4] | composite z-score [5] | z-score [6] | composite z-score [7] | composite z-score [8] | composite z-score [9] | composite z-score [10] | composite z-score [11] | composite z-score [12] | composite z-score [13] | z-score [14] | composite z-score [15] | composite z-score [16] | composite z-score [17] | composite z-score [18] | composite z-score [19] | composite z-score [20] |
| --- | --- | --- | --- | --- | --- | --- | --- | --- | --- | --- | --- | --- | --- | --- | --- | --- | --- | --- | --- | --- |
| O=C1O[C@@H](c2ccccc2)[C@@H](c2ccccc2)N2[C@@H](c3ccccc3OCCO)[C@]3(C(=O)Nc4ccc(C#CCCO)cc43)[C@@H](C(=O)O)[C@H]12 | 1.54 | 1.14 (inactive) | -0.82 (inactive) | -0.103 (inactive) | 2.47 | 0.481 (inactive) | -0.3 | 0.573 | 1.12 | -0.352 | 1.58 | -0.878 | -0.721 | -2.02 (inactive) | 0.608 | 1.03 | -0.0589 | 0.14 | -0.167 | 1.24 |
| CC(CCN1CCc2nc(-c3ccccc3)c(-c3ccccc3)cc2C1)=NO[C@@H](C)c1cn([C@H](CO)Cc2ccccc2)nn1 | 0.747 | -2.46 (inactive) | -2.24 (inactive) | -4.45 (inactive) | 0.272 | -0.966 (inactive) | -0.037 | 0.549 | -0.474 | -0.0172 | 0.0154 | -0.336 | 0.119 | -1.26 (inactive) | -0.105 | -0.335 | 0.209 | 0.176 | 0.175 | 1.13 |
| COC(=O)[C@@H]1CCCN1C(=O)[C@@H](C)CO | 0.177 | -1.12 (inactive) | -0.988 (inactive) | 0.258 (inactive) | 0.93 | -0.197 (inactive) | -0.152 | 0.415 | 0.753 | 0.0055 | 0.42 | -0.0908 | -0.445 | -0.74 (inactive) | 0.601 | 1.24 | 0.524 | 0.592 | 0.547 | -0.198 |
| C[C@H](c1ccccc1)N1C(=O)[C@H]2[C@H]3[C@H](O)[C@H](O)CC(=O)[C@@H]3CC[C@H]2C1=O | 0.27 | -0.228 (inactive) | -0.522 (inactive) | -0.478 (inactive) | 0.685 | -0.417 (inactive) | -0.226 | 0.245 | 0.419 | 0.221 | -0.0226 | -0.0352 | -0.394 | 0.737 (inactive) | 0.615 | -0.0137 | 0.268 | 0.344 | 0.822 | -1.79 |
| CCCNC(=O)[C@@H]1c2ccccc2C(=O)N(Cc2ccccc2Cl)[C@H]1c1ccc(CO)cc1 | 1.55 | -0.0545 (inactive) | -0.64 (inactive) | 0.152 (inactive) | 2.47 | 2.2 (inactive) | 0.102 | 0.751 | 1.05 | 0.116 | 1.67 | 0.989 | 0.846 | -0.493 (inactive) | 0.619 | 1.28 | 0.192 | 1.34 | 0.649 | 0.341 |
